From PubChem BioAssay (EPA / NIEHS)
Records with an inconclusive call do not appear. Active and inactive are the calls of the source. The calls were made as follows, unless noted: active = hit-call score of the fitted dose curve at least 0.9, where 1 is the maximum; inactive = score below 0.9.

Tests used:
[1] = CCTE_Shafer_MEA_dev_per_burst_spike_percent: CCTE's Neural Network Formation Assay for Percent of Spikes in a Burst, Shafer Lab (AID 2284032)
Procedure, shortened: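 Value is trapezoidal AUC over recordings on days 5, 7, 9 and 12 of the well-mean fraction of spikes falling in single-electrode bursts; rat cortical cultures exposed continuously from plating, treatment renewed DIV 5 and 9, fitted downward against DMSO.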

[2] = CCTE_Shafer_MEA_dev_per_burst_interspike_interval: CCTE's Neural Network Formation Assay for Burst Interspike Interval, Shafer Lab (AID 2284044)
Procedure, shortened: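 Spontaneous activity of maturing rat cortical networks is recorded on DIV 5, 7, 9 and 12 under chronic compound exposure beginning at plating. Endpoint: burst interspike interval well-mean, collapsed into trapezoidal AUC and fitted in the negative direction relative to DMSO.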

[3] = CCTE_Shafer_MEA_dev_burst_duration_mean: CCTE's Neural Network Formation Assay for Mean Burst Duration, Shafer Lab (AID 2284045)
Procedure, shortened: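 Rat cortical cultures, 1.5 x 10^5 cells/well with laminin drop; continuous dosing days 0–12, media plus treatment refreshed DIV 5, 9. AxIS adaptive spike detection; mean single-electrode burst duration, AUC over four recordings, negative direction vs DMSO.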

[4] = CCTE_Shafer_MEA_dev_interburst_interval_mean: CCTE's Neural Network Formation Assay for Mean Interburst Interval, Shafer Lab (AID 2284046);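 also: well-mean interburst interval of bursting electrodes as AUC over four recording days; curve fitted for decrease in interburst interval relative to DMSO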
Procedure, shortened: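 Rat cortical neurons, 1.5 x 10^5 cells/well, 48-well MEA; compound from day 0 through DIV 12, media and treatment renewed DIV 5/9. Recordings DIV 5, 7, 9, 12; well-mean interburst interval → trapezoidal AUC, loss direction vs DMSO.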

[5] = CCTE_Shafer_MEA_dev_inter_network_spike_interval_mean: CCTE's Neural Network Formation Assay for Mean Inter-network Spike Interval, Shafer Lab (AID 2284047)
Procedure, shortened: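 Primary rat cortical neurons on PEI-coated 48-well MEAs (16 electrodes/well) were exposed from plating day 0 to DIV 12, with dosing renewed at DIV 5 and 9. Recordings at DIV 5, 7, 9, 12 were collapsed by trapezoidal AUC, loss-of-signal fit vs DMSO.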

[6] = CCTE_Shafer_MEA_dev_network_spike_number: CCTE's Neural Network Formation Assay for Number of Network Spikes, Shafer Lab (AID 2284048);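 also: synchronized bursts across electrodes counted on days 5 7 9 12 and integrated as AUC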
Procedure, shortened: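 Rat cortical primary cultures on 48-well MEA (16 electrodes/well); continuous exposure DIV 0–12, full medium and treatment exchange DIV 5, 9. Readout: network spike count, AxIS adaptive detection, recordings DIV 5/7/9/12 collapsed to AUC; loss-of-signal fit, DMSO baseline.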

[7] = CCTE_Shafer_MEA_dev_network_spike_peak: CCTE's Neural Network Formation Assay for Mean Number of Electrodes in Network Spike, Shafer Lab (AID 2284049)
Procedure, shortened: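 Network-spike peak electrode count from recordings on days 5, 7, 9 and 12 was combined as trapezoidal area under the curve. Rat cortical cultures were treated continuously from plating, with compound renewed at each feed (DIV 5, 9); fits versus DMSO.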

[8] = CCTE_Shafer_MEA_dev_spike_duration_mean: CCTE's Neural Network Formation Assay for Mean Spike Duration, Shafer Lab (AID 2284051);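 also: mean network spike duration pooled as area under curve over DIV 5 to 12 recordings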
Procedure, shortened: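 Rat cortical primary cultures, 48-well MEA (16 electrodes/well); compound from plating, renewed DIV 5, 9. Network spike duration (AxIS adaptive detector) recorded DIV 5/7/9/12, combined as trapezoidal AUC; loss direction vs DMSO.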

[9] = CCTE_Shafer_MEA_dev_network_spike_duration_std: CCTE's Neural Network Formation Assay for Standard Deviation of Network Spike Duration, Shafer Lab (AID 2284052);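 also: area under curve of spike duration SD across recording days 5 to 12; hits are decreases in network spike duration SD versus DMSO vehicle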
Procedure, shortened: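 Rat cortical cultures, 1.5 x 10^5 cells/well, exposed continuously from plating to DIV 12 with media/compound renewal at DIV 5, 9. Spontaneous activity recorded DIV 5/7/9/12, AxIS adaptive spike detector; AUC across days; negative direction vs DMSO.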

[10] = CCTE_Shafer_MEA_dev_per_network_spike_spike_number_mean: CCTE's Neural Network Formation Assay for Mean Number of Spikes in a Network Spike, Shafer Lab (AID 2284053)
Procedure, shortened: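 Rat cortical primary cultures on 48-well MEA; compound from day 0, re-dosed with full media change DIV 5, 9. Recorded DIV 5, 7, 9, 12; spikes in 0.05 s window at network-spike peak ÷ total network spikes; AUC; loss vs DMSO.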

[11] = CCTE_Shafer_MEA_dev_per_network_spike_spike_percent: CCTE's Neural Network Formation Assay for Percent of Spikes in a Network Spike, Shafer Lab (AID 2284054)
Procedure, shortened: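 Read-out: percent of spikes falling in a 0.05 s window at network-spike peak, from spontaneous MEA recordings on days 5, 7, 9 and 12; trapezoidal AUC; loss of signal versus DMSO. Rat cortical cultures, compound present throughout.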

[12] = CCTE_Shafer_MEA_dev_AB: CCTE's Alamar Blue Assay for Cytotoxicity in the Neural Network Formation Assay, Shafer Lab (AID 2284083; active = hit-call score of the fitted dose curve at least 0.9, where 1 is the maximum;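 also: resazurin reduction fluorescence as viability of cultured neurons; twelve days of exposure from plating with re-dosing on DIV 5 and 9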)
Procedure, shortened: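 Rat cortical primary cultures, 1.5 x 10^5 cells/well on MEA; continuous compound exposure over 12 days of network development, re-dosed with full medium change DIV 5 and 9. Alamar Blue fluorescence; loss of signal = cytotoxicity vs DMSO baseline.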

[13] = CCTE_Shafer_MEA_dev_mutual_information_norm: CCTE's Neural Network Formation Assay for Mutual Information Normalization, Shafer Lab (AID 2284091)
Procedure, shortened: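 Neurons from rat cortex were seeded at 1.5 x 10^5 cells/well onto PEI-coated MEAs in a laminin drop, then exposed to compound from day 0 for twelve days. Network recordings on four days gave mutual information, summarised by AUC relative to DMSO.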

[14] = CCTE_Shafer_MEA_dev_correlation_coefficient_mean: CCTE's Neural Network Formation Assay for Mean Correlation Coefficient, Shafer Lab (AID 2284093)
Procedure, shortened: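 Rat cortical cultures, 1.5 x 10^5 cells/well, dosed from day 0 for 12 days. Spontaneous spikes recorded DIV 5/7/9/12; electrode-pair correlation coefficients averaged, AUC taken. Fit in loss direction vs DMSO.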

[15] = IUF_NPC1b_proliferation_BrdU_72hr: Leibniz Research Institute for Environmental Medicine (IUF) 72-hour Neural Progenitor Cell Bromodeoxyuridine (BrdU) Proliferation Assay (NPC1b) (AID 2284207)
Procedure, shortened: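 Luminescent BrdU ELISA measured DNA synthesis during the last 16 h of a 72 h exposure of primary human neural progenitor spheres grown with EGF and FGF. Signal was fitted relative to DMSO controls.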

[16] = IUF_NPC1_viability_72hr: Viability Assessment at 72 hours in the Leibniz Research Institute for Environmental Medicine (IUF) Neural Progenitor Cell Proliferation Assay (NPC1) (AID 2284209)
Procedure, shortened: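 Alamar blue fluorescence (RFU) after 72 h exposure, normalized to DMSO baseline. hNPC spheres from GW 16-19 fetal cortex, single sphere per well in growth-factor medium; no compound renewal.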

[17] = CCTE_Mundy_HCI_Cortical_Synap_Neur_Matur_NeuriteSpotCountPerNeuriteLength: CCTE's Synaptogenesis and Neurite Maturation Assay in rat cortical cells for Neurite Spot Count per Neurite Length, Mundy Lab (AID 2284210)
Procedure, shortened: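 Read-out: synaptophysin puncta counted along MAP2-stained neurites, normalised to neurite length, by automated high-content imaging. Rat cortical cells; AraC DIV 5; chemical dosing DIV 7; termination DIV 12. DMSO baseline.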

[18] = CCTE_Mundy_HCI_Cortical_Synap_Neur_Matur_BPCount: CCTE's Synaptogenesis and Neurite Maturation Assay in rat cortical cells for Branch Point Count, Mundy Lab (AID 2284211)
Procedure, shortened: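 In this multiplexed morphology assay, cortical cells from rat receive chemicals at DIV 7 and are fixed at DIV 12, then immunostained and imaged; branch points are counted, with DMSO as baseline.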

[19] = CCTE_Mundy_HCI_Cortical_NOG_NeuriteCount: CCTE's Neurite Outgrowth Assay in rat cortical cells for Neurite Count, Mundy Lab (AID 2284212);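 also: cells fixed about two days after chemical exposure began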
Procedure, shortened: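 Rat cortical primary cells; compound added 2 h post-plating, 1/10 dilution of working solution. Anti-betaIII-tubulin/AF488 ICC; ArrayScan neurite count vs DMSO.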

[20] = CCTE_Mundy_HCI_Cortical_NOG_NeuriteLength: CCTE's Neurite Outgrowth Assay in rat cortical cells for Neurite Length, Mundy Lab (AID 2284213)
Procedure, shortened: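 First, rat primary cortical cells were plated and, 2 h later, given test chemical as a 1/10 dilution. Finally, βIII-tubulin immunostaining enabled automated imaging of neurite length.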

[21] = CCTE_Mundy_HCI_Cortical_Synap_Neur_Matur_NeuriteLength: CCTE's Synaptogenesis and Neurite Maturation Assay in rat cortical cells for Neurite Length, Mundy Lab (AID 2284214)
Procedure, shortened: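 Read-out: high-content imaging of MAP2-labelled neurites, with synaptophysin and Hoechst co-stain, in rat cortical cultures fixed at DIV 12. Activity fitted in positive direction relative to DMSO baseline.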

Compound: F
- outcome [1]: inactive
- outcome [2]: inactive
- outcome [3]: inactive
- outcome [4]: inactive
- outcome [5]: inactive
- outcome [6]: inactive
- outcome [7]: inactive
- outcome [8]: inactive
- outcome [9]: inactive
- outcome [10]: inactive
- outcome [11]: inactive
- outcome [12]: inactive
- outcome [13]: inactive
- outcome [14]: inactive
- AC50 [15]: 1040 µM (active)
- AC50 [16]: 2640 µM (active)
- outcome [17]: inactive
- outcome [18]: inactive
- outcome [19]: inactive
- outcome [20]: inactive
- outcome [21]: inactive
